In PubChem BioAssay AID2107 (National Center for Advancing Translational Sciences (NCATS), 2009):
Screen size: about 240,000 compounds; about 20 (0.008%) were called active. Inconclusive results (about 1%) are left out. Only a sample is shown. Unmarked numbers belong to inactive results. Calls come from the whole dose curve; as a rule, active = well fitted inhibition curve with a large enough effect; inconclusive = small, poorly fitted or top-dose-only effect, or effect the other way; inactive = flat fitted curve, though single readings scatter.

Each molecule was assayed against Alpha-galactosidase A (Homo sapiens) (UniProt P06280) (assay: qHTS Assay for Inhibitors and Activators of Human alpha-Galactosidase From Spleen Homogenate). Details: 4MU-alpha-Gal fluorescence, 40 min; series mostly up to 80 µM.
Chain of Alpha-galactosidase A (Homo sapiens) (P06280 32-429 limits assumed): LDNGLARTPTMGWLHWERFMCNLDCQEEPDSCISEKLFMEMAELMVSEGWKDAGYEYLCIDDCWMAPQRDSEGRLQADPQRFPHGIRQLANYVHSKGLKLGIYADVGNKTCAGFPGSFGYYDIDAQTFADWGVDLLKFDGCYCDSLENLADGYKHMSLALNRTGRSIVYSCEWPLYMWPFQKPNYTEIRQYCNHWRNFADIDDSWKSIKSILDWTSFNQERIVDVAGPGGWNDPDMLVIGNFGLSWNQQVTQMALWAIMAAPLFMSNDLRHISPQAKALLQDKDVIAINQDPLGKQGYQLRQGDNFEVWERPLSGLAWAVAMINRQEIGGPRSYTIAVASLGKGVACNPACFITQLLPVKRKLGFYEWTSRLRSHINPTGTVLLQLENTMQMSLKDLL
Text: NIH Chemical Genomics Center [NCGC] NIH Molecular Libraries Probe Production Centers Network [MLPCN] MLPCN Grant: R03 MH084842-01 Assay Submitter (PI): Wei Zheng NCGC Assay Overview: Alpha-galactosidase is a homodimeric glycoprotein that hydrolyzes the terminal alpha-galactosyl moieties from glycolipids and glycoproteins. Deficiency of this enzyme results in Fabry Disease with progressive accumulation of globotriaosylceramide and other glycosphingolipids in vascular endothelial cells that causes renal failure, myocardial infarction and stroke, and premature death in patients. It has been reported that the improper folding and trafficking of alpha-galactosidase resulting from genetic mutations may account for a significant number of Fabry patients. […] We optimized this alpha-galactosidase assay in 1536-well plate format for identification of novel small molecule inhibitors or activators with structures other than the sugar analogs in order to develop new pharmacological chaperones. In particular, this assay is directed towards discovering compounds active in more natural setting, tissue homogenate, that may have been missed by screens of the purified enzyme under more stringent conditions.
NCGC Assay Protocol Summary: This is a fluorogenic enzyme assay with 4-methylumbelliferyl-alpha-D-galactopyranoside as the substrate and human spleen homogenate containing alpha-galactosidase as the enzyme preparation. Upon hydrolysis of this fluorogenic substrate, the resulting product, 4-methylumbelliferone (which excites at 365 nm and emits at 440 nm) can be detected by a fluorescence plate reader. Data were normalized to the controls for basal activity (without enzyme) and 100% activity (with enzyme). The AC50 values were determined from concentration-response data modeled with the standard Hill equation. Assay buffer: 50 mM citric acid (titrated with potassium phosphate to pH 5.0), 0.01% Tween-20 (pH 5.0 is an optimal condition for this enzyme assay) 1536-well assay protocol for the alpha-galactosidase from human spleen homogenate: (1) Add 2 ul/well spleen homogenate (1 ug) (2) Add 23 nL compounds in DMSO solution. The final titration was 0.5 nM to 58 uM. (3) Add 2 ul of substrate (1 mM final) (4) Incubate at 37C for 40 min (5) Add 2 ul stop solution (1M NaOH and 1M Glycine mixture, pH 10) (6) Detect the assay plate in a ViewLux plate reader (PerkinElmer) with Ex=365 nm and Em=440nm. Keywords: Alpha-galactosidase, Fabry Disease, pharmacological chaperone, chaperone therapy, high throughput screening, alpha- galactosidase inhibitor, MLSMR, MLSCN, NIH Roadmap, qHTS and NCGC
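Note: 0% = enzyme with vehicle and -100% = no enzyme basal signal.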

SMILES | activity change, negative = inhibition
CSc1ccc(S(=O)(=O)Nc2cccc(F)c2)cc1 | inactive
COC(=O)c1ccc(C(NC(=O)OCc2ccccc2)/C(F)=C/[C@@H](C)C(=O)O)cc1 (stereo partly specified) | inactive
Cc1ccc(-c2csc(N(Cc3ccco3)C(=O)c3cccs3)n2)cc1 | inactive
O=C(Nc1cc(C(=O)Nc2ccc(S(=O)(=O)O)cc2)cc(C(=O)Nc2ccc(S(=O)(=O)O)cc2)c1)Nc1cc(C(=O)Nc2ccc(S(=O)(=O)O)cc2)cc(C(=O)Nc2ccc(S(=O)(=O)O)cc2)c1 | inactive
Cc1ccccc1OCCC(=O)OCC(=O)NC(C)c1ccccc1 (stereo unspecified) | inactive
CC[C@H](C)[C@H](NC(=O)[C@H](Cc1ccc(O)cc1)NC(=O)[C@@H](NC(=O)[C@H](CCCN=C(N)N)NC(=O)[C@@H](N)CC(=O)O)C(C)C)C(=O)N[C@@H](Cc1cnc[nH]1)C(=O)N1CCC[C@H]1C(=O)N[C@@H](Cc1ccccc1)C(=O)O | inactive
CC(=O)Nc1ccc(S(=O)(=O)N2N=NC3C2C2CC4C3(CN(C(=O)OC(C)(C)C)S4(=O)=O)O2)cc1 (stereo unspecified) | inactive
CSCCC(NC(=O)c1cc([N+](=O)[O-])cc([N+](=O)[O-])c1)c1nc2ccccc2[nH]1 (stereo unspecified) | inactive
CCOc1c2ccc(C(=O)NC3CCCc4ccccc43)cc2nn1CC (stereo unspecified) | inactive
Cc1cc(C)c(NC(=O)C[N+](C)(C)CC(O)COc2cccc3ccccc23)c(C)c1 (stereo unspecified) | inactive
CCOC(=O)Cc1csc(SCc2cc(=O)oc3cc(O)ccc23)n1 | inactive
CC1(C)CC(=O)c2cnc3nc4ccccc4n3c2C1 | inactive
COCC1CCCN(Cc2cn[nH]c2-c2cc3ccccc3o2)C1 (stereo unspecified) | inactive
Cc1cc(Cl)ccc1C(=O)C1CCCN(C(=O)CCN2CCCO2)C1 (stereo unspecified) | inactive
CC(C)Cn1c(N)c(C(=O)COC(=O)CN2C(=O)C3CC=CCC3C2=O)c(=O)n(C)c1=O (stereo unspecified) | inactive
O=C(NNc1ccccc1Cl)C(O)(c1cccc(C(F)(F)F)c1)c1cccc(C(F)(F)F)c1 | inactive
O=C(NCc1ccccn1)[C@]1(C(F)(F)F)C[C@H](CCc2ccccc2)CCCO1 | inactive
Cc1cccc(C)c1N1CCN(S(=O)(=O)N2CCCCC2)CC1 | inactive
Cc1cccc2nc(CSc3nc4[nH]ncc4c(=O)n3-c3cccc(Cl)c3)cc(=O)n12 | inactive

SMILES | activity change, negative = inhibition
N#Cc1ncc(C(F)(F)F)cc1Oc1cccnc1 | inactive
CNC(=O)[C@]1(C(F)(F)F)C[C@H](CCc2ccccc2)CCCO1 | inactive
COc1ccc(C[C@H](C(=O)O)N2C(=O)c3ccc(C(=O)O)cc3C2=O)cc1 | inactive
Cc1ccccc1N(C(=O)Cc1cccs1)C(C(=O)NC1CCCCC1)c1cn(C)nc1C (stereo unspecified) | inactive
C[C@@H]1O[C@@H](OC[C@H]2O[C@@H](Oc3cc(O)c4c(c3)O[C@H](c3ccc(O)c(O)c3)CC4=O)[C@H](O)[C@@H](O)[C@@H]2O)[C@H](O)[C@H](O)[C@H]1O | inactive
CCOC(=O)C1CCN(c2c(Nc3cc(C)cc(C)c3)c(=O)c2=O)CC1 | inactive
NC(=O)NC(=O)CSc1nc2cc([N+](=O)[O-])ccc2n1-c1cccc(C(F)(F)F)c1 | inactive
C[C@H]1CCC[C@@]2(C)CCCC[C@]12O | inactive
C=C1CCN(C(CC(C)C)C(=O)NCc2cc(OC)c(OC)c(OC)c2)S(=O)(=O)c2ccccc21 (stereo unspecified) | inactive
COc1ccc(C2/C=C\CN(Cc3ccco3)C(C)C(=O)N2Cc2ccc(F)cc2)cc1 (stereo unspecified) | inactive
COc1cc(C2OC(c3cc(OC)c(OC)c(OC)c3)C(C)C2C)cc(OC)c1OC (stereo unspecified) | inactive
COc1ccc(CN(C(=O)CSc2nnc(-c3ccc(OC)c(OC)c3)o2)c2ccc(F)cc2)cc1 | inactive
C=CCC(C)(O)c1ccco1 (stereo unspecified) | inactive
CCCCCNC(=O)c1cccnc1SCC(=O)Nc1ccccc1OC | inactive
CC1(C)CC(N2CCN(C(c3ccccc3)c3ccccc3)CC2)=CC(=[N+]2CCCCC2)C1 | inactive
COc1ccccc1C(=O)N1CCN=C1SCc1cccnc1 | inactive
O=C(NCCCn1ccnc1)c1cc(-c2ccccc2)on1 | inactive
C=C(C)C1CC=C(C)C(O)C1 (stereo unspecified) | inactive
C=CCN1c2ccccc2[C@]23C[C@@H](C(=O)OC)N(S(=O)(=O)c4ccc([N+](=O)[O-])cc4)C2=NC(C(=O)OC)=C(C(=O)OC)[C@H]13 | -4.05% [at 17.5 µM]

SMILES | activity change, negative = inhibition
[O-][n+]1onc2c1CCc1[nH]c(-c3ccccc3)nc1-2 | inactive
CC(=O)CC(c1ccccc1)C1C(=O)Oc2ccccc2C1=O (stereo unspecified) | inactive
Cc1nn(C)c(C(=O)NNC(=S)NC2CCCCC2)c1Cl | inactive
NCCCCC(N)C(=O)O (stereo unspecified) | inactive
Cn1c(SCC(=O)N/N=C/c2ccc(O)c(O)c2)nc2ccccc21 | inactive
O=c1cc(-c2ccc(O)cc2)oc2c([C@@H]3O[C@H](CO)[C@@H](O)[C@H](O)[C@H]3O)c(O)cc(O)c12 | inactive
CCN(CC)c1ccc(/C=N/NC(=O)c2cnccn2)c(O)c1 | inactive
O=C(NCCCO)/C(=C\C=C\c1ccccc1)NC(=O)c1ccccc1Cl | inactive
COc1ccc(/C=N/Nc2ncnc3sc4c(c23)CCCC4)cc1O | inactive
COc1ccccc1C1C(C#N)=C(N)Oc2c1c(-c1ccccc1)nn2-c1ccccc1 (stereo unspecified) | inactive
CC[C@H](C)[C@H](NC(=O)[C@@H](N)CCC(=O)O)C(=O)N[C@@H](CC(C)C)C(=O)N[C@@H](CC(=O)O)C(=O)N[C@H](C(=O)N1CCC[C@H]1C(=O)N[C@@H](CO)C(=O)N[C@H](C(=O)O)[C@@H](C)O)C(C)C | inactive
C[C@]1(C(=O)NCCc2c[nH]c3ccccc23)C=C[C@@H](Cc2ccccc2)N1C(=O)c1ccccc1 | inactive
CCC1(CC)C(=O)C2=C3C1[C@H](C(=O)OC)C=C(C(=O)OC)C[C@H]3[C@H]1C(=O)N(Cc3ccccc3)C(=O)[C@H]1[C@H]2C (stereo partly specified) | inactive
COc1ccc2c3c1O[C@H]1C[C@@H](O)C=C[C@@]31CCN(C)C2 | inactive
OCCNCc1cccc(OCc2ccccc2Cl)c1 | inactive
CC1=NN(C(=O)c2ccc(Br)cc2)C(O)(c2ccccc2)C1 (stereo unspecified) | inactive
Cc1ccc(-c2nn(CC(C)(C)C)c3ncnc(N)c23)cc1 | inactive
COc1ccc(-c2c(C)cc3oc(=O)cc(-c4ccccc4)c3c2C)cc1OC | inactive
